GLP1R ag: agonists of human GLP-1 receptor; 380,000 tested, 0.007% active; Potency, µM (titrated, usually from 45.6 µM), usual class: activators; HEK293 GLP-1R CRE-luciferase, luminescence, 4-6 h; cells express a hypersensitive GLP-1R form; AID 624172; P43220
ClpP mod: qHTS Assay for Activators of ClpP; purified B. subtilis ClpP, FRET peptide cleavage, 20 min; 340,000 tested, 1.9% active; Potency, µM (titrated, usually from 57.5 µM); active = well fitted falling curve with a large enough effect; inconclusive = small, poorly fitted or top-dose-only effect; inactive = no such curve, though single readings can be large or run the other way; note: the source files actives as falling curves though it sought activators and does not explain the sign; nearly all actives have a fitted effect of over 65% in size
Target sequence (P80244 whole entry, looked up): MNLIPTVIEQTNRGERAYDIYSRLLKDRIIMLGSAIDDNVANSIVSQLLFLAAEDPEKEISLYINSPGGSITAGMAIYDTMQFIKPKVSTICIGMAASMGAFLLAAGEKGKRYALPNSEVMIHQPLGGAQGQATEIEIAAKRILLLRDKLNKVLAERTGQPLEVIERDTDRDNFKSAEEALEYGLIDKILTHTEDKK
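Purified B. subtilis ClpP, 10 microg/mL final in Tris/HCl pH8 with KCl, BSA, glycerol and Tween-20, cleaved an Abz/nitrotyrosine-quenched decapeptide. Fluorescence (ex 320, em 430) was read at 0 and 20 min at room temperature. Delta was normalized to 5.8 microM ADEP and DMSO/no-enzyme controls.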
LDHA block: LDHA (human) enzyme inhibition; P00338; purified LDHA, NADH/diaphorase-resazurin fluorescence; stronger effect = lower value; activity change, % (values are at about 110 or 230 µM); 480,000 tested, 0.15% active; in the data active = activity change below about -30%; inconclusive = mostly about -25% to -30%
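Human LDH5 (2 nM) was incubated with 0.06 mM NADH and 0.2 mM pyruvate for 5 min at room temperature in Tris pH 7.4. Remaining NADH was coupled through diaphorase/resazurin, and resorufin fluorescence was read at 0 and 20 min.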
p53 reactivation: re-activators of mutant p53. H1299 p53-A138V BP100-luciferase reporter, luminescence, 24 h. Potency, µM (highest dose often 92.2 µM), usual class: activators. 320,000 tested, 0.063% active. AID 504706; note: nearly all actives have a fitted effect of over 45% in size
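H1299 (p53-null), stable ts p53-A138V + BP100-Luc; 1000 cells/well, Opti-MEM/10% FBS; cpd 4 pt, 1:5; 24 h, 37 deg C, 5% CO2; detection reagent 10 min RT; luminescence.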
GLP-1R inv ag: inverse agonists of human GLP-1 receptor | P43220 | HEK293 GLP-1R CRE-luciferase, luminescence, 24 h; GLP-1R form is constitutively active | Potency, µM (top dose mostly 38.3 µM), hits mostly inhibitors | 410,000 tested, 1.6% active; note: nearly all actives have a fitted effect of over 55% in size
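HEK293 cells stably co-expressing constitutively active GLP-1R and a cAMP-responsive luciferase reporter were seeded in DMEM with 10% Nu serum, given compounds after 12 h, and incubated 24 h at 37 deg C. Luminescence was then read.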
HEK293 tox: cytotoxicity counter-screen for GLP-1 receptor inverse agonists; 410,000 tested, 0.13% active; AID 624418; Potency, µM (highest dose often 38.3 µM), actives largely listed as inhibitors; HEK293 cAMP-luciferase reporter cells, luminescence, 24 h;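 note: loss of luciferase light is scored as toxicity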
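To flag toxic compounds, the library was rerun on cells for 24 hr at 37 deg C and 5% CO2. Viability-linked luminescence was captured 12 min after adding luciferase detection reagent.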
Numbers stand for hits; . = inactive; ? = inconclusive; / = not tested or not shown; ! = not confirmed by another sample; [ ] = dose if it differs, or a comment. The list is not random: actives were taken first. Their share in the collection is about 2.9%. Unless noted, calls come from the whole dose curve; as a rule, active = well fitted curve in the direction sought with a large enough effect; inconclusive = small, poorly fitted or top-dose-only effect, or another doubt; inactive = no such curve, though single readings can be large; an effect the other way counts as inactive or inconclusive.

SMILES | GLP1R ag | ClpP mod | LDHA block | p53 reactivation | GLP-1R inv ag | HEK293 tox
Cc1ccc(-c2cc(C(=O)O)c3cc(Br)ccc3n2)s1 | . | . | . | . | ? | .
OC(COc1ccccc1)CN1CCCCC1 (configuration not stated) | . | 32µM | . | / | . | .
O=C(NC1CCCC1)c1cc(-c2ccccc2O)on1 | . | / | . | ? | . | .
Cc1ccc2nc(-c3ccc(NC(=S)NC(=O)C(C)C)cc3)sc2c1 | . | . | . | ? | . | .
O=C(N/N=C/c1cn(Cc2ccccc2)c2ccccc12)c1ccncc1 | . | / | . | . | ? | .
O=C(NCc1ccccc1Cl)c1ccc(CSc2nc3ccncc3[nH]2)cc1 | . | / | . | . | 10µM | .
CC(C)(C)NCC(=O)c1c[nH]c2ccccc12 | . | . | . | . | . | .
Cc1cc(S(=O)(=O)NC[C@H]2O[C@@H](n3ccc(N)nc3=O)[C@H](O)[C@@H]2O)c(C)s1 | . | . | -30.6 | / | . | .
O=C(NCc1ccccc1)c1cc2sccc2n1Cc1ccc(F)cc1 | . | . | . | / | 10µM | .
CCOC(=O)c1cc2c(=O)n3ccccc3nc2n(CCOC)c1=NC(=O)C(C)(C)C | . | 17.8µM | . | . | . | .
COc1cccc(/C=N/Nc2cc(-n3nc(C)cc3-c3ccccc3)ncn2)c1O | . | . | . | ? | 3.5µM | 2.2µM
CCCC1=C/C(=C/c2ccc(-c3ccccc3OC)o2)C(=O)O1 | . | ? | . | . | . | .
CSc1ccc(C2c3[nH]c4ccccc4c3CCN2C(=O)CCC2CCCC2)cc1 (configuration not stated) | / | . | . | / | 2.2µM | .
CSc1ccc(Cl)c(C(=O)NCCOc2cc(C(C)C)ccc2C)c1 | . | . | . | . | 11.2µM | .
Nc1cc(=O)[nH]c2c1CCC2 | / | . | . | / | / | /
Cc1ccc(C(=O)COC(=O)C2(C)CC2(Cl)Cl)cc1C (configuration not stated) | / | / | . | / | / | /
COc1ccccc1CNC(=O)CCCN1C(=O)CSc2c1c(C)nn2-c1ccccc1 | / | . | . | / | . | .
Cc1ccccc1NC(=O)CN1C(=O)NC(C)(c2ccc3c(c2)OCO3)C1=O (configuration not stated) | . | 16µM | . | . | . | .
O=C(Nc1ccc2c(c1)OCCO2)c1ccc(Br)s1 | . | . | . | / | 10µM | ?
O=C(Nc1cc(-c2ccccc2)nn1C1CCCCC1)c1ccc(Cl)cc1 | . | . | . | . | 10µM | .
Cc1cccc(Nc2nnc(SCC3CCCCO3)s2)c1C (configuration not stated) | . | 10µM | . | ? | ? | .
Cc1cc2c(c(=O)n1Cc1ccccn1)C(C(C)C)C(C#N)=C(N)O2 (configuration not stated) | . | . | . | . | . | .
CCN(CC)c1ccc(C(=O)OCc2cc(=O)oc3cc(O)ccc23)cc1 | . | 32µM | . | . | ? | .
CCOC(=O)c1nn(-c2ccc(OCC)cc2)c2nc(CC(C)C)c(C#N)c(=O)n12 | . | 22µM | . | . | . | .
CCOC(=O)C(C)Sc1nnc2cc(C)c3ccccc3n12 (configuration not stated) | / | . | . | / | . | .
Cc1ccccc1CNC(=O)c1ccc(CSc2nc3cccnc3n2Cc2ccccc2)cc1 | / | . | . | / | . | .
O=C(c1ccccc1)C1CN(c2ccccc2)CC1c1ccc(Cl)cc1 (configuration not stated) | . | . | . | . | . | .
COc1ccc(-c2nsc(NC(=O)c3oc4ccc(Cl)cc4c3C)n2)cc1 | / | . | . | / | . | .
C=CCNC(=S)NNc1nc2c(c(=O)[nH]1)C1(CCCCC1)Cc1ccccc1-2 | . | . | . | . | 10µM | .
CCCc1cc(=O)oc2cc(C)c3c(-c4ccccc4)coc3c12 | / | 20µM | . | / | ? | .
